Results from PubChem BioAssay (EPA / NIEHS).
“And” between values parts separate entries of the source, which are not always exact repeats. Equal entries are not always repeated. Inconclusive results are not listed. The source made the active and inactive calls. Rule for the calls, unless noted: active = hit-call score of the fitted dose curve at least 0.9, where 1 is the maximum; inactive = score below 0.9.

What was measured:
[1] = ACEA_ER_80hr: ACEA Biosciences xCELLigence Real-Time Cell Analysis on Estrogen Receptor Agonism for Proliferation (AID 2282667; active = hit-call score of the fitted dose curve at least 0.9, where 1 is the maximum); settings: T47D proliferation, impedance (xCELLigence), 80 h
In short: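 Real-time electrical impedance tracked growth of the human breast line T47D, with the 80 h post-dosing value used. Dosing spanned eight 1:4 steps down from a 100 uM final top concentration, run in duplicate.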

[2] = APR_HepG2_CellCycleArrest_24hr: Apredica 24-hour HepG2 Assay for Cell Cycle Arrest (AID 2282905); settings: imaging, actives raise or lower the signal;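 note: cell cycle arrest scored as ratio of 2N to 4N nuclear DNA content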
In short: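 Step one: dose HepG2 with test compounds, 0.39–200 uM, 0.5% DMSO, 24 hr. Step two: fix, permeabilize, stain nuclei with Hoechst 33342. Step three: image six fields per well at 20x, quantify DNA content, fit bidirectionally relative to DMSO.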

[3] = APR_HepG2_NuclearSize_24hr: Apredica 24-hour HepG2 Assay for Nuclear Size (AID 2282907); settings: high-content imaging, actives raise or lower the signal
In short: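 After fixation and permeabilization, 24-hr-treated HepG2 cells were stained with Hoechst 33342 and imaged on an ArrayScan (20x). Doses spanned 0.39–200 uM in duplicate. Nuclear diameter changes in either direction were fitted relative to 0.5% DMSO controls.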

[4] = APR_HepG2_CellLoss_24hr: Apredica 24-hour HepG2 Assay for Cell Loss (AID 2282908); settings: high-content imaging;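 for AC50: fit in both directions so a hit may be cell loss or gain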
In short: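 Duplicate wells received compound at ten concentrations (0.39–200 uM; final DMSO 0.5% v/v). After fixation with formaldehyde, nuclei stained with Hoechst 33342 were imaged at 20x. Loss or gain of cell count was fitted relative to DMSO controls.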

[5] = APR_HepG2_MitoticArrest_24hr: Apredica 24-hour HepG2 Assay for Mitotic Arrest (AID 2282910); settings: high-content imaging, actives raise or lower the signal
In short: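 HepG2, 24 hr dosing, 0.39–200 uM, 0.5% DMSO final. Formaldehyde-fixed, Triton-permeabilised, anti-phospho-histone H3 plus Hoechst. ArrayScan imaging at 20x; bidirectional fit vs DMSO baseline.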

[6] = APR_HepG2_MitoMembPot_24hr: Apredica 24-hour HepG2 Assay for Mitochondrial Membrane Potential (AID 2282911); settings: imaging, actives raise or lower the signal
In short: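 Cells are dosed for 24 hr across 0.39 to 200 uM with solvent held at 0.5% DMSO. They are then stained with 250 nM MitoTracker Red CMXRos for 30 min, fixed in 3.7% formaldehyde and imaged.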

[7] = APR_HepG2_MitoMass_24hr: Apredica 24-hour HepG2 Assay for Mitochondrial Mass (AID 2282912); settings: high-content imaging, actives raise or lower the signal
In short: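 Readout: fluorescence of MitoTracker Red CMXRos (250 nM, added 30 min pre-fixation) in fixed HepG2 cells imaged by HCS. Exposure lasted 24 hr at 0.39–200 uM; increases and decreases were both fitted relative to DMSO.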

[8] = APR_HepG2_p53Act_24hr: Apredica 24-hour HepG2 Assay for p53 Activation (AID 2282913); settings: high-content imaging, actives raise or lower the signal;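 note: p53 protein immunofluorescence averaged per cell in HepG2 with Hoechst nuclei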
In short: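 Human HepG2 liver cells; 24 hr cpd treatment, 0.39–200 uM, 0.5% DMSO final. Fixed in 3.7% formaldehyde, permeabilized with 0.5% Triton X-100, stained with anti-p53/Cy5 plus Hoechst 33342. Six images per well at 20x; gain or loss vs DMSO.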

[9] = APR_HepG2_CellLoss_72hr: Apredica 72-hour HepG2 Assay for Cell Loss (AID 2282915); settings: high-content imaging
In short: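 HepG2 cells exposed 72 h to compound at 0.39–200 uM (10 concentrations, duplicate) in 0.5% DMSO. Fixed with 3.7% formaldehyde and Hoechst 33342-stained. Imaged at 20x; nuclear count gives cell number, fitted bidirectionally versus DMSO.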

[10] = APR_HepG2_CellCycleArrest_72hr: Apredica 72-hour HepG2 Assay for Cell Cycle Arrest (AID 2282914); settings: high-content imaging, actives raise or lower the signal
In short: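 Read-out is Hoechst-stained nuclear DNA content measured by automated fluorescence imaging (20x, six images per well), fitted in both directions relative to DMSO. Human HepG2 liver cells received 0.39–200 uM compound for 72 hr at 0.5% v/v DMSO.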

Measured: AC50

CCC(=O)O[C@H]1CC[C@H]2[C@@H]3CCC4=CC(=O)CC[C@]4(C)[C@H]3CC[C@]12C
inactive: [2] | [3] | [6] | [8]
active: [1] 176 nM and 243 nM and 917 nM | [4] 107 µM | [5] 116 µM | [7] 107 µM | [9] 125 µM

O=S(=O)(O)C(F)(F)C(F)(F)C(F)(F)C(F)(F)C(F)(F)C(F)(F)F
inactive: [1] | [2] | [3] | [4] | [5] | [6] | [7] | [8] | [10] | [9]

COS(=O)(=O)OC
inactive: [1] | [2] | [3] | [4] | [5] | [6] | [7] | [8] | [9]

O=NN(c1ccccc1)c1ccccc1
inactive: [1] | [2] | [3] | [4] | [5] | [6] | [7] | [8] | [9]

ClC1=C(Cl)[C@]2(Cl)[C@@H]3[C@@H](Cl)[C@H]4O[C@H]4[C@@H]3C1(Cl)C2(Cl)Cl
active: [2] 80.1 µM | [4] 81.7 µM | [5] 66.5 µM | [8] 87.7 µM | [9] 75.4 µM
inactive: [1] | [3] | [6] | [7]

CCOC(=O)C(O)(c1ccc(Cl)cc1)c1ccc(Cl)cc1
inactive: [1]
active: [2] 54.1 µM | [3] 72.9 µM | [4] 72.3 µM | [5] 70.5 µM | [6] 7.9 µM | [7] 59.5 µM | [8] 82.7 µM | [9] 69.6 µM

CC#Cc1cc(C)nc(Nc2ccccc2)n1
inactive: [1] | [2] | [3] | [4] | [5] | [6] | [7] | [8]
active: [9] 69.8 µM

Nc1ccc(-c2ccc(N)cc2)cc1
active: [2] 100 µM | [8] 100 µM
inactive: [1] | [3] | [4] | [5] | [6] | [7] | [10] | [9]

CCCN(CCC)N=O
inactive: [1] | [2] | [3] | [4] | [5] | [6] | [7] | [8] | [9]

CCCCCCOC(=O)c1ccccc1C(=O)OCCCCCC
inactive: [1] | [2] | [3] | [5] | [7] | [8]
active: [4] 97.3 µM | [6] 112 µM | [10] 109 µM | [9] 102 µM

Cc1ccc(O)c(C)c1
inactive: [1] | [2] | [3] | [4] | [5] | [6] | [7] | [8] | [9]

O=C(O)C(F)(F)C(F)(F)C(F)(F)C(F)(F)C(F)(F)C(F)(F)C(F)(F)C(F)(F)C(F)(F)F
active: [3] 130 µM | [4] 108 µM | [5] 106 µM | [7] 109 µM | [8] 97.4 µM | [9] 96 µM
inactive: [1] | [2] | [6]

O=C(NC(=O)c1c(F)cccc1F)Nc1cc(Cl)c(OC(F)(F)C(F)F)c(Cl)c1
inactive: [1] | [2] | [3] | [4] | [5] | [6] | [7] | [8] | [9]

C=CC(=O)NCNC(=O)C=C
inactive: [1] | [2] | [3] | [4] | [5] | [6] | [7] | [8] | [10] | [9]

ClC(Cl)=C(c1ccc(Cl)cc1)c1ccc(Cl)cc1
inactive: [1] | [2] | [3]
active: [4] 55.3 µM | [5] 60.7 µM | [6] 23.2 µM | [7] 50.4 µM | [8] 57.2 µM | [9] 50 µM

N#Cc1ccc(N(CC(N)=O)CC(F)(F)F)cc1C(F)(F)F
inactive: [1] | [2] | [3] | [4] | [5] | [6] | [7] | [8] | [9]

Oc1ccc(C(c2ccc(O)cc2)(C(F)(F)F)C(F)(F)F)cc1
inactive: [2] | [3] | [4] | [5] | [6] | [7] | [8] | [10]
active: [1] 102 nM and 189 nM and 262 nM | [9] 36.7 µM

NS(=O)(=O)C(F)(F)C(F)(F)C(F)(F)C(F)(F)C(F)(F)C(F)(F)C(F)(F)C(F)(F)F
active: [2] 62.5 µM | [4] 93.4 µM | [6] 72.5 µM | [8] 101 µM | [9] 63.4 µM
inactive: [1] | [3] | [5] | [7]
